# The sample as a whole holds a higher share of hits than the screen did.
# SARS PLpro yeast = SARS-CoV PLP inhibition in yeast | S. cerevisiae expressing SARS-CoV PLpro, growth rescue | Potency, µM (top dose mostly 32.9 µM), without a hit: at the highest dose activity, positive = growth rescue, actives largely listed as activators | 330,000 tested, 0.19% active; calls by dose curve; further: potency means the concentration at half of the fitted maximal effect; 0% is about no effect; nearly all actives have a fitted effect of over 55% in size
# LmPK inhibitor = blocks Leishmania mexicana pyruvate kinase activity. Potency, µM (titrated, usually from 57.5 µM), inactives show top-dose activity change, negative = inhibition, actives largely listed as inhibitors. purified LmPK, Kinase-Glo ATP luminescence, 1 h. Q27686. 290,000 tested, 0.37% active. AID 1721; further: potency means the concentration at half of the fitted maximal effect; on the % scale 0 is the no-effect control and ±100 the full control effect
# Target sequence (Q27686 whole entry, looked up): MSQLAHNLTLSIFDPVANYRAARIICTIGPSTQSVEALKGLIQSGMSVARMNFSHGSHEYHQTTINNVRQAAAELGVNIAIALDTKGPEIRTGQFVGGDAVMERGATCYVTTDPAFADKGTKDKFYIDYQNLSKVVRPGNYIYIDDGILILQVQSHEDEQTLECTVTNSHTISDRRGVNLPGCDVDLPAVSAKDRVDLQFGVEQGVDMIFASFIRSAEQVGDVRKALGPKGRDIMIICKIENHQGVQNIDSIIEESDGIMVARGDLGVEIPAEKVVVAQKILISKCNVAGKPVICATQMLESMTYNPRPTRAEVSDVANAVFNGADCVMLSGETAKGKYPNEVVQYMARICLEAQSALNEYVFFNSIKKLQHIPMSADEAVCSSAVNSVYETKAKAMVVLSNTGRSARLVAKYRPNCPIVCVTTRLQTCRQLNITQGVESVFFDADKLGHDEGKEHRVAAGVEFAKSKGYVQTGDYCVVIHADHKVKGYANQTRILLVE
#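 Purified LmPK (0.1 nM) converted ADP (0.1 mM) to ATP with PEP (0.5 mM) in imidazole buffer pH 7.2 with KCl and MgCl2, 1 h at room temperature. ATP was read by Kinase-Glo luminescence; data normalized to uninhibited and no-enzyme controls.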
# TbPYK inhibitor = blocks Trypanosoma brucei pyruvate kinase; TbPYK enzyme, Kinase-Glo Plus ATP luminescence, 45 min; Potency, µM (top dose mostly 76.8 µM), for inactives: at the highest dose activity, negative = inhibition, hits mostly inhibitors; 410,000 tested, 0.12% active; AID 624173; further: potency means the concentration at half of the fitted maximal effect; on the % scale 0 is the no-effect control and ±100 the full control effect; nearly all actives have a fitted effect of over 50% in size
#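 Readout: single end-point luminescence (Kinase-Glo Plus, 10 min). Reaction conditions were TbPYK/substrate plus 130 uM ADP, 45 min at RT, pH 7.2 TEA buffer. No-enzyme wells served as controls, and data were normalized before concentration-response fitting.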
# NS1 inh = influenza NS1 inhibition | Potency, µM (series often up to 46.1 µM), for inactives: top-dose activity, positive = more growth | 270,000 tested, 0.4% active | AID 2326; calls by dose curve; further: potency means the concentration at half of the fitted maximal effect; actives are rising curves; nearly all actives have a fitted effect of over 50% in size
#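 OD600 was taken as the measure of yeast growth restored by compound in an NS1-expressing S. cerevisiae strain. Cells had been washed out of glucose medium and diluted 1:100 into galactose -URA medium, pH 6.0.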
# Cycloheximide cs = counter-screen for Shiga toxin inhibitors: cycloheximide protein synthesis inhibition | cell reporter, cycloheximide protein synthesis inhibition counterscreen | max response, % | 300,000 tested, 12% active; in the data active means max response mostly above about 13%, no sharp cut-off; inactive means mostly below about 14%; further: read at 38.3 µM for the half of the compounds with a filed dose; 0% is about no effect
# Shiga toxin inh = inhibitors of Shiga toxin in Vero cells; inhibition, % at 38.7 µM; 290,000 tested, 9.2% active; Vero cells, Shiga toxin protein synthesis inhibition reporter; in the data active means inhibition mostly above about 28%, no sharp cut-off; inactive means mostly below about 43%; further: 0% is about no effect
# Active calls of the source: *; ? = inconclusive; . = not tested or not shown. Unless noted, the call rests on the fitted dose curve; in most records, active means well fitted curve in the direction sought with a large enough effect; inconclusive means small, poorly fitted or top-dose-only effect, or another doubt; inactive means no such curve, though single readings can be large; an effect the other way counts as inactive or inconclusive.
SMILES,SARS PLpro yeast,LmPK inhibitor,TbPYK inhibitor,NS1 inh,Cycloheximide cs,Shiga toxin inh
CC(C)(C)NC(=O)c1ccccc1-c1nc(-c2ccccc2Cl)no1,-3%,-3%,-4%,-66%,25*,30
CC(C)COc1cccc(C(=O)NC2(C)CCS(=O)(=O)C2)c1 (configuration not stated),-9%,-14%,0%,5%,1,8
O=C(Nc1ccc2c(c1)oc1ccccc12)c1ccncc1,-15%,-3%,.,-85%,51*,67*
Cc1nc(CS(=O)(=O)c2ccccc2)cc(N2CCN(c3ccccc3F)CC2)n1,-1%,6%,-5%,.,0,6
Cc1ccc(S(=O)(=O)NC(C)C(=O)N2CCOCCOCCOCCOCC2)cc1 (configuration not stated),3%,0%,-4%,2%,9,-6
COC(=O)c1c(NC(=O)c2ccnn2C)sc(C)c1C,.,.,1%,.,.,.
Cc1cc(-c2ccc(C(C)C)c(S(=O)(=O)Nc3ccccn3)c2)on1,5%,3%,3%,-5%,29*,24*
CC1CN(c2nc(Nc3ccccc3F)nc(N)c2[N+](=O)[O-])CC(C)O1 (configuration not stated),3%,8%,4%,-1%,-2,-4
Cc1ccc(N(C)S(=O)(=O)c2ccc(-c3coc(C)n3)cc2)cc1,.,.,-1%,.,.,.
CCn1c(SCC(=O)NCc2ccco2)nc2ccccc2c1=O,-1%,9%,-1%,0%,-2,-5
CCOc1ccc2[nH]c3ncccc3c(=O)c2c1,-3%,1%,-9%,-5%,17,40*
S=C(c1ccc(-c2ccc(Cl)cc2)o1)N1CCCCC1,-11%,-17%,-15%,-12%,39*,95*
O=C(Nc1ccc(F)c(Cl)c1)c1cc(S(=O)(=O)N2CCCc3ccccc32)ccc1F,.,.,5%,.,.,.
CCn1c(SCc2nc3ccccc3s2)nnc1-c1ccccc1,10%,-1%,3%,-9%,28*,61*
CC(C)(C)OC(=O)C[C@H]1C/C=C\C[C@@H](CC(=O)N(CCO)Cc2ccccc2)C(=O)N[C@@H](Cc2ccccc2)COC1=O,-17%,.,2%,.,.,.
Cc1nc(N=Nc2ccc(O)cc2)n[nH]1,-3%,14µM*,-16%,3%,20*,53*
COc1ccc(CN(CC2CCCO2)C(=O)c2cc3ccccc3oc2=O)cc1 (configuration not stated),1%,0%,-5%,.,-2,3
COc1ccc(-c2c3c(=O)n(C)c(=O)n(C)c3cn2Cc2cccnc2)cc1,0%,3%,0%,-1%,17*,126*
O=C(CCCc1ccccc1)Nc1ccc(Br)cc1F,-2%,7%,?,-9%,55*,.
Cc1ccc(-n2ncc3c(Nc4cccc(Cl)c4)ncnc32)c(C)c1,.,.,-6%,.,.,.
Cc1cc(=O)[nH]c(S/C=C/c2ccccc2)n1,-12%,13µM*,-4%,-38%,28*,58*
O=C(Nc1ccc(Cl)cn1)c1cccc(OCc2ccccc2)c1,-3%,-13%,-3%,-6%,22*,48*
COc1ccc(C2=NN(c3nc(-c4ccccc4)c(CC(=O)O)s3)C(c3ccco3)C2)cc1 (configuration not stated),-7%,-3%,-17%,25%,18*,48*
COc1cc(NC(=O)c2cccc(C)c2)ccc1NC(=O)c1cc2ccccc2o1,0%,0%,-2%,2%,13*,49
O=C(Nc1ccc(CN2CCS(=O)(=O)CC2)cc1)c1ccc(F)cc1,-1%,3%,8%,-3%,5,12
Cc1nn2cc(-c3cccc(Cl)c3)cnc2c1Br,17%,-15%,-17%,2%,14,56*
CCCC1(c2ccsc2)NC(=O)NC1=O (configuration not stated),.,.,-6%,.,.,.
CCN(CC)c1ccc(/C=C2/C(=O)c3ccc(C(=O)O)cc3C2=O)cc1,8%,?,?,2%,77*,68*
